Screening results from PubChem.
The list is not random: actives were taken first. Their share in the collection is about 10%.
ROMK primary – modulates human ROMK potassium channel activity; actives 2% (n = 130,000); Tet-inducible ROMK, thallium flux fluorescence; actives lie on both sides; B-score at 10 µM; AID 1918;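 active = signal ratio slope over the read window, or its plate-corrected B-score, at least 3 SD from the plate mean, either direction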;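 note: B-score of the F/F0 ratio slope over 7 to 12 s after thallium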
HCT116 PTEN-null – PTEN-deleted cell growth suppression. HCT116 PTEN-null viability, CellTiter-Glo, 60 h; active compounds read low. viability, % at 10 µM. actives 1.2% (n = 140,000). AID 827;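 active = viability at or below a set limit, 4 SD under the median of all tested compounds, cut at about 3.7% in these data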;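 note: PTEN knockout HCT116 line with beta catenin targeted HCT116 as companion control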
Insulin prom inh – TRM-6 insulin promoter activity inhibition. inhibition, % at 2 µM. TRM-6 cells (human fetal islet line), insulin promoter-eGFP reporter, imaging; reporter expression induced with tamoxifen. AID 1273. actives 0.9% (n = 130,000);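 active = inhibition above the mean plus 3 SD, with well images judged a real hit on visual review, cut at about 60% in these data, passing the limit was not always enough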
bCat KO growth – beta-catenin-lacking colon tumor cell growth suppression | HCT116 beta-catenin knockout viability, CellTiter-Glo, 60 h; active compounds read low | viability, % at 10 µM | actives 1.5% (n = 140,000);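 active = viability at or under a set limit, the compound median less 4 SD, cut at about 6% in these data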;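 note: 0% = Hyamine 1622 control at 20 µM and 100% = untreated cell control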
L major viab – Leishmania major promastigote growth inhibition; Leishmania major promastigotes, resazurin fluorescence viability; inhibition, % at 10 µM; AID 1063; actives 9% (n = 200,000); in the data active = inhibition above about 50%;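 note: promastigotes grown with compound for 44 hours at 28 °C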
p97 inhibitor – human p97 ATPase inhibition. P55072. recombinant p97 ATPase, Kinase-Glo ATP luminescence, 3 h. inhibition, % at 8 µM. actives 0.42% (n = 220,000); in the data active = inhibition above about 15%;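 note: 0% = DMSO vehicle and 100% = wells lacking enzyme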
Target sequence (P55072 whole entry, looked up): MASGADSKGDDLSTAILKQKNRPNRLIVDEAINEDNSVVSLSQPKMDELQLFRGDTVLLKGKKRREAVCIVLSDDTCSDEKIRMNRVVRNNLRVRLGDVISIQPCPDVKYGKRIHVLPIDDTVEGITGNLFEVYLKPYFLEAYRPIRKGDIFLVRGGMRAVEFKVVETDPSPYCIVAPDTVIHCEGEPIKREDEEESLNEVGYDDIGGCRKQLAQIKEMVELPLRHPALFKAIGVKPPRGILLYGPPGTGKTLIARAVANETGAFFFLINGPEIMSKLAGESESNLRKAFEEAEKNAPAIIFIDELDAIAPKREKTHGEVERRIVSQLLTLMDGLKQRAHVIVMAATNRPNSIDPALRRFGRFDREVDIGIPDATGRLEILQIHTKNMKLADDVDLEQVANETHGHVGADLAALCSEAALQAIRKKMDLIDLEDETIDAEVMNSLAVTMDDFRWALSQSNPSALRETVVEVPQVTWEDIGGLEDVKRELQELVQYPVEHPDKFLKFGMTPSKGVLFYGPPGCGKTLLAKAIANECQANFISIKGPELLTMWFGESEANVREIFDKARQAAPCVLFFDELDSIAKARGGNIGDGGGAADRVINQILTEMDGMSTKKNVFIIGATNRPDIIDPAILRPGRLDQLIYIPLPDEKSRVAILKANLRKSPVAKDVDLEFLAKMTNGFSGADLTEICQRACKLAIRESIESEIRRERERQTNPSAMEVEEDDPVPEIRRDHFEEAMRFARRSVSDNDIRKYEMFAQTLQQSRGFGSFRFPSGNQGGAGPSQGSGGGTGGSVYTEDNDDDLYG
* = called active by the depositor; nt = no result shown.

SMILES | ROMK primary | HCT116 PTEN-null | Insulin prom inh | bCat KO growth | L major viab | p97 inhibitor
COc1ccc(-c2nc(NC(=O)C3CCN(c4nc5ccccc5o4)CC3)sc2C)cc1 | nt | 33.5 | nt | 47.1 | 78.9* | 4.4
C=CCOC(=O)c1cc(-c2ccc(/C=C3\C(=O)NC(=O)C(C#N)=C3C)o2)ccc1Cl | 0.952 | 108.9 | 13.0 | 108.4 | 86.1* | 5.4
CCOc1cc(CNCCO)cc(Br)c1OCc1ccccc1Cl | -1.74 | 1.4* | nt | 1.2* | 99.7* | -0.8
CC(Oc1ccccc1)C(=O)NC1CCN(Cc2ccccc2)CC1 (stereo unspecified) | 0.0335 | 96.8 | 16.1 | 92.3 | 91.4* | 1.6
CCCCNC(=O)CCn1c(=O)c2ccccc2n(Cc2ccccc2C)c1=O | 1.29 | 90.4 | 6.2 | 90.3 | 8.8 | 2.2
Cc1ccc(S(=O)(=O)N2CCCN(c3nccc(C(F)(F)F)n3)CC2)cc1 | 0.482 | nt | nt | nt | nt | -0.1
CCOc1ncccc1C(=O)N(C)CC(=O)Nc1ccccc1SC | nt | 93.5 | nt | 98.1 | -3.4 | 5.3
Cc1cccc(OCCCCCn2ccnc2)c1C | nt | 71.8 | -54.5 | 60.0 | 99.4* | -2.9
Oc1ccc(/C=N/Nc2nccnc2Cl)c(O)c1 | -0.0654 | 6.4 | nt | 4.5* | 100.4* | -5.3
CC(=O)c1cccc(NC(=O)C(=O)c2cn(CC(=O)N3CCCCC3)c3ccccc23)c1 | 0.695 | nt | -16.7 | nt | 14.7 | 1.1
COc1cccc2[nH]c3c(N4CCC(C)CC4)ncnc3c12 | nt | 78.2 | nt | 92.2 | 94.0* | 4.2
CC(C)OCCCNC1=C(Cl)C(=O)c2ccccc2C1=O | nt | nt | nt | nt | nt | 1.8
CC1C2CC(C/C2=N/NC(=O)c2cccs2)C1(C)C (stereo unspecified) | -1.43 | nt | 16.7 | nt | 95.5* | 0.1
COc1ccc(-c2coc3c(CN4CCCCC4)c(O)c(CN4CCCCC4)c(O)c3c2=O)cc1 | nt | 1.6* | -100.0 | 1.4* | -3.1 | 4.1
Cc1ccc(S(=O)(=O)Nc2ccc(Cl)cc2C(=O)c2ccc(F)cc2)cc1 | nt | 60.1 | nt | 72.7 | 14.1 | -1.7
CCN1CC(CN(C)Cc2nc(-c3ccco3)oc2C)CC1=O (stereo unspecified) | 0.376 | nt | nt | nt | -4.9 | 0.9
CN1CC(c2ccccc2)C2(SC(=S)N(Cc3ccco3)C2=O)C12C(=O)Nc1ccccc12 (stereo unspecified) | 0.151 | 69.2 | -28.6 | 60.5 | 98.1* | -1.8
COc1ccc(Cc2noc(CN3CCN(Cc4csc(C)n4)CC3)n2)cc1OC | 0.0661 | nt | nt | nt | 2.2 | 0.0
CCn1c(SCC(=O)N2c3ccccc3Sc3ccc(Cl)cc32)nc2c1c(=O)n(C)c(=O)n2C | nt | nt | nt | nt | 16.9 | 2.7
Cc1sc2c(c1C)C(=O)NC(c1ccccc1F)N2 (stereo unspecified) | nt | nt | nt | nt | nt | 3.5
CCn1c(CCNC(=O)c2ccc(OC)cc2)nnc1SCc1ccc(Cl)c(Cl)c1 | nt | 54.9 | -10.7 | 66.9 | 93.3* | 1.6
Cc1cc(C2(c3ccc(O)c(C)c3)C(=O)Nc3ccccc32)ccc1O | nt | 1.5* | -126.7 | 1.1* | 93.0* | 1.7
OCCNCc1ccc(OCc2ccc(Cl)cc2Cl)cc1 | -1 | nt | nt | nt | 100.5* | 0.4
O=C(CN1C(=O)NC2(CCc3ccccc32)C1=O)c1ccc2c(c1)OCCO2 (stereo unspecified) | nt | 74.7 | -25.0 | 78.6 | -8.2 | 7.1
CSCCC(NC(=O)c1ccccc1)C(=O)Nc1ccc(NC(C)=O)cc1 (stereo unspecified) | 0.0875 | 104.7 | 39.3 | 99.9 | 55.0* | -0.1
SMILES | ROMK primary | HCT116 PTEN-null | Insulin prom inh | bCat KO growth | L major viab | p97 inhibitor
COC(=O)c1cscc1NC(C)=O | -0.397 | 104.5 | 75.0* | 97.7 | -5.7 | 3.5
COc1ccc(CCN2C(=O)NC(NC(=O)C(C)(C)C)(C(F)(F)F)C2=O)cc1OC (stereo unspecified) | 0.924 | 98.8 | 6.7 | 98.4 | -6.9 | -2.1
O=C(NC1=NCCS1)c1cccc(NC(=O)c2ccco2)c1 | nt | 102.9 | -1.2 | 105.4 | 98.6* | 6.9
COc1ccccc1C(=O)O/N=C(\N)c1ccccc1Cl | nt | 90.3 | 29.6 | 93.1 | 91.5* | 3.2
O=C(NCc1ccc2c(c1)OCO2)c1ccc(CSCc2ccc(Cl)cc2)o1 | -1.41 | 97.1 | -20.0 | 92.8 | 50.5* | 1.6
CCc1n(CC(O)COC2CCCCC2)c2ccccc2[n+]1C (stereo unspecified) | 0.00954 | nt | nt | nt | -1.5 | -3.6
O=C1CCc2ccccc2N1 | nt | nt | nt | nt | nt | 1.4
COc1cccc(-n2c(CN3CCN(c4ccc(C)cc4)C(C)C3)nc3ccc([N+](=O)[O-])cc3c2=O)c1 (stereo unspecified) | 0.106 | 58.9 | 37.9 | 68.6 | 91.8* | 2.1
C#CC[N+]1(CC#Cc2ccccc2)CCCC1 | nt | 97.5 | 0.0 | 93.8 | -7.2 | 3.3
COCCCNCCCOc1ccc(C)cc1Br | -0.44 | 81.7 | 2.6 | 90.5 | 98.9* | 8.5
O=C(c1ccco1)N1CCN(c2nc3ccccc3n3nnnc23)CC1 | nt | 83.6 | nt | 86.2 | -6.2 | 5.0
O=C(Cn1cc(S(=O)(=O)N2CCN(c3ccccc3F)CC2)c2ccccc2c1=O)NCCCN1CCCCCC1 | -1.5 | nt | 18.5 | nt | 3.2 | 6.6
COc1ccc(NC(C#N)c2ccc(OC)cc2)cc1 (stereo unspecified) | nt | 92.9 | 0.0 | 102.6 | 91.2* | 1.6
Cc1ccccc1-c1nc(CN2CCCC(C(=O)NCCCN3CCOCC3)C2)c(C)o1 (stereo unspecified) | -0.859 | 92.3 | -92.9 | 81.7 | 17.9 | -1.2
COc1cc(Cl)c(S(=O)(=O)NCCCN2CCOCC2)cc1Cl | 0.0667 | 105.0 | 2.7 | 94.0 | 93.1* | 1.5
CCOc1ccc2nc(Nc3nc(CSc4nnnn4-c4ccccc4)cc(=O)[nH]3)nc(C)c2c1 | 0.0229 | 62.8 | nt | 70.2 | 50.2* | 2.2
COc1ccc(NC(=O)CC2(Cc3ccccc3)CCOC(C)(C)C2)cc1 (stereo unspecified) | nt | 86.0 | -31.0 | 75.5 | 54.9* | 0.4
Cc1cc(-n2c(C)cc(C(=O)CN3C(=O)NC4(CCCCC4C)C3=O)c2C)no1 (stereo unspecified) | -0.00486 | 93.9 | -30.8 | 89.1 | 79.2* | -0.2
Fc1ccc(-c2nnc(Cc3ccc(Cl)cc3)o2)cc1 | -0.442 | nt | nt | nt | nt | -1.3
CCOc1ccc(OCCCCNCCN)cc1 | 0.342 | 111.6 | 45.2 | 96.2 | 85.7* | 2.3
CCN(CC)S(=O)(=O)c1ccc(OC)c(NC(=O)C(Cc2ccccc2)N2C(=O)c3ccccc3C2=O)c1 (stereo unspecified) | nt | 89.2 | nt | 93.7 | -5.8 | 0.1
CCOc1ccc(N(C(=O)c2ccccc2Cl)C2=NC(C)(C)CS2)cc1 | 0.107 | nt | nt | nt | 61.5* | -1.1
CCN(CC)CCN(C(=O)Cn1nnc(-c2ccc(OC)c(OC)c2)n1)C(C(=O)NC1CCCC1)c1ccc(F)cc1 (stereo unspecified) | -0.711 | 44.5 | 10.1 | 56.0 | -0.5 | 3.9
OCC1(Cc2ccccc2)CCCN(C2CCCC2)C1 (stereo unspecified) | 0.336 | nt | nt | nt | 61.1* | 2.2
O=C(NCCc1csc(-c2cccnc2)n1)c1ccccc1Br | 1.21 | nt | nt | nt | nt | 6.8
COc1ccc(Cl)cc1C(=O)CSc1nnnn1C | 0.273 | nt | nt | nt | -4.7 | -1.3
C=CCNC(=S)N1CCN(C2CCCCC2)CC1 | nt | nt | nt | nt | nt | 2.2
